GRIN3A LBD mod – modulators (binders) of human NR3A ligand-binding domain | NR3A LBD differential scanning fluorimetry, Tm shift; 0% = protein alone, 100% = glycine-bound protein | Tm shift relative to glycine control, % at 25 µM | 2.5% of 340,000 active | AID 1259313;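 active = melting temperature shift of at least 10% of the positive control shift, at one fixed dose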
rCAG binder – r(CAG) repeat RNA binding | TO-PRO-1 dye displacement fluorescence | inhibition, % at 3 µM | 1.3% of 370,000 active | AID 651821;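 active = inhibition above the plate cutoff, the mean of all test compounds on that plate plus 3 SD, cut at about 35% in these data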;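 also: higher means more dye released from RNA so lower well fluorescence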
ADAM17 inh – inhibitors of human ADAM17. P78536. recombinant ADAM17, EDANS/DABCYL FRET peptide cleavage. inhibition, % at 6.95 µM. 0.83% of 370,000 active;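 active = inhibition above the mean of compounds lying between control limits plus 3 SD, set per campaign, cut at about 8.5% in these data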
Target sequence (P78536 215-824 limits assumed): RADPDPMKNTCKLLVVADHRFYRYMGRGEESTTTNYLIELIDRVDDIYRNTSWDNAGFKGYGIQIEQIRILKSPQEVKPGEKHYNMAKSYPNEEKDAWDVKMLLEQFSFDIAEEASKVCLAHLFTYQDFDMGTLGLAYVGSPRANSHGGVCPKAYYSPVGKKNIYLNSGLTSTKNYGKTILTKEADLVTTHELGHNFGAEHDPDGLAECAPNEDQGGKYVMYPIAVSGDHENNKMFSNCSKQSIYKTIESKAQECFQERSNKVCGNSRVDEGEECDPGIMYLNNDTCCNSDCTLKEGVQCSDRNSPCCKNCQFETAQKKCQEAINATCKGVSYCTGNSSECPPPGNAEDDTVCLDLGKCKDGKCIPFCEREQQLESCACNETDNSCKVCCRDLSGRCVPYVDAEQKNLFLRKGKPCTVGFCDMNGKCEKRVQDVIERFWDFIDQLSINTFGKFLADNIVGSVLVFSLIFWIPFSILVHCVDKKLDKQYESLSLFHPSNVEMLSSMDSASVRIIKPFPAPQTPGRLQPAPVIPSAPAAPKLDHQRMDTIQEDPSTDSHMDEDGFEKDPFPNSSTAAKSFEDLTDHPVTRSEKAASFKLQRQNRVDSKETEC
AHR activator – activators of human aryl hydrocarbon receptor; P35869; AHR-responsive luciferase reporter cells, luminescence; activation, % at 5 µM; 2.5% of 320,000 active; AID 2796; in the data active = activation above about 47%
ADAM10 inh – ADAM10 inhibition, QFRET primary screen; O14672; recombinant ADAM10, EDANS/DABCYL FRET peptide cleavage, 3 h; inhibition, % at 7 µM; 0.62% of 370,000 active; AID 720582;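 active = inhibition above a per-campaign cutoff equal to the mean of compounds falling between control-based bounds plus 3 SD, cut at about 20% in these data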
proKLK7 act – activates the human kallikrein-7 zymogen. purified proKLK7, EDANS-DABCYL substrate fluorescence; 100% is mature enzyme control, 0% vehicle. AID 652039. activation, % at 7 µM. P49862. 0.9% of 370,000 active;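 active = activation above the mean of all tested compounds plus 3 SD, computed per campaign excluding outliers beyond control limits, cut at about 13% in these data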
rCAG bind conf – r(CAG) RNA repeat binding, confirmation; shares compounds with rCAG binder; TO-PRO-1 dye displacement fluorescence; inhibition, % at 3 µM; 70% of 4,300 active; AID 652065;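 active = inhibition above a per-plate cutoff, the mean inhibition of sample wells plus 3 SD, cut at about 35% in these data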;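 also: loss of TO-PRO-1 fluorescence as compound displaces dye from 1x1 AA loop RNA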
DNA CAG counter – disrupts DNA CAG TO-PRO-1 complex, flagging rCAG hits | d(CAG) DNA oligo TO-PRO-1 dye displacement, fluorescence | inhibition, % at 3 µM | shares compounds with rCAG binder | 94% of 4,300 active;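 active = inhibition above its plate's cutoff, the mean test-well inhibition plus 3 SD, cut at about 4.8% in these data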;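 also: hits displace the dye from DNA and so lower well fluorescence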
DNA CAG DR – disrupts DNA CAG TO-PRO-1 complex in dose response. 20% of 250 active. DNA CAG/GTC duplex TO-PRO-1 dye displacement fluorescence. shares compounds with rCAG binder. IC50, µM. AID 686960; in the data active = IC50 below about 10 µM
Large screens that a line does not name were inactive (follow-up assays come after a bar, where shown). Only some compounds are listed: those with a hit (about 7% of all), similar ones and a draw of the others.

O=C(NC(=S)Nc1ccc(S(=O)(=O)Nc2nccs2)cc1)c1ccc(Br)o1	rCAG binder 46.9 | rCAG bind conf inactive | DNA CAG counter 11.9
Cc1onc(-c2ccc(Cl)cc2)c1-c1ccn(S(=O)(=O)c2ccccc2Cl)n1	none (no result: GRIN3A LBD mod, AHR activator)
Oc1c(Cl)cc(Cl)cc1/C=C/c1ccc2cccc(O)c2n1	GRIN3A LBD mod 25.3, rCAG binder 40.7, AHR activator 51.3 | rCAG bind conf 56.1 | DNA CAG counter 21.1
COc1ccccc1CCn1cnc(-c2ccc(OC)c(OC)c2)c1CC(C)C	none (no result: GRIN3A LBD mod, AHR activator)
C[C@H](NC(=O)c1ccc(Cl)cc1)C(=O)NNC(=O)c1cccs1	none
O=C(N1CCc2ccccc2C1)n1cc(C(O)(c2ccccc2)c2ccccc2)nn1	none (no result: GRIN3A LBD mod, rCAG binder, AHR activator, proKLK7 act)
Cn1ncc2c(Nc3cccc(Cl)c3)nc(Nc3cccc(Cl)c3)nc21	GRIN3A LBD mod 31.1, rCAG binder 36.0 | rCAG bind conf inactive | DNA CAG counter 7.5
Cc1c(Nc2nc3ccccc3nc2NS(=O)(=O)c2cccc(Cl)c2)c(=O)n(-c2ccccc2)n1C	rCAG binder 52.4 | rCAG bind conf 47.9 | DNA CAG counter 15.1
COC(=O)C1=C(C)N(Cc2ccccc2C(F)(F)F)C(=NCc2ccccc2)NC1c1ccc(Cl)cc1 (stereo not given)	none (no result: GRIN3A LBD mod, AHR activator)
COc1cc(/C=N/Nc2ccc(Cl)c(C(=O)O)c2)ccc1OC(=O)c1cccs1	rCAG binder 54.3 | rCAG bind conf 69.0 | DNA CAG counter 29.9
CCCCCC(=O)N1C[C@@H](O)[C@H](n2cc(COC(=O)c3ccccc3)nn2)C[C@@H]1c1ccc(C)cc1	none (no result: GRIN3A LBD mod, AHR activator)
O=NC1=C(c2c(O)[nH]c3ccccc23)CCCC1	none
CCC(Oc1ccc(C)cc1)C(=O)Nc1ccc(S(=O)(=O)Nc2nccs2)cc1 (stereo not given)	rCAG binder 52.7 | rCAG bind conf inactive | DNA CAG counter 8.8
COc1ccc(C(=O)/C=C/Nc2ccc(S(=O)(=O)Nc3onc(C)c3C)cc2)cc1	rCAG binder 46.5 | rCAG bind conf 48.8 | DNA CAG counter 18.4
O=C(O)c1ccc(N/N=C/c2ccc(OC(=O)c3ccccc3Cl)cc2)cc1	rCAG binder 80.5 | rCAG bind conf 68.5 | DNA CAG counter 28.1
COc1ccc(/C=C/C(=O)Nc2c(C(=O)O)[nH]c3ccccc23)cc1OC	rCAG binder 38.1 | rCAG bind conf inactive | DNA CAG counter 7.0
O=C(O)CCn1cc(C2CC(c3ccccc3)=NN2c2ccccc2)c(-c2ccccc2)n1 (stereo not given)	rCAG binder 54.9 | rCAG bind conf 61.6 | DNA CAG counter 21.7
Cc1ccccc1-c1cnc(C(O)c2ccc(C(C)(C)C)cc2)[nH]1 (stereo not given)	none (no result: GRIN3A LBD mod, AHR activator)
N#Cc1c(SCC(=O)O)nc(N2CCCCC2)c2c1CCCC2	rCAG binder 34.6 | rCAG bind conf inactive | DNA CAG counter 7.1
CC(=O)N1CCN(C(C)=O)c2ccccc21	none (no result: AHR activator)
CC(=O)/C=C\c1ccccc1OC(=O)c1cc2ccccc2oc1=O	none
COc1ccccc1OCC(=O)N/N=C/C=C/c1ccc([N+](=O)[O-])o1	rCAG binder 35.6 | rCAG bind conf inactive | DNA CAG counter 16.7
CCOc1cc(/C=C2\SC(=S)N(C(C(=O)O)c3ccccc3)C2=O)ccc1O (stereo not given)	rCAG binder 66 | rCAG bind conf 62 | DNA CAG counter 25
CCOC(=O)N=Nc1c(O)n(CC(=O)OC)c2ccccc12	none
Cc1cc(N2CCNC[C@@H]2C)ccc1N1CCN(Cc2ccccc2)[C@H](C)C1	none (no result: GRIN3A LBD mod, AHR activator)
